# Assay results published in PubChem BioAssay (NCATS).
# Inconclusive results are not listed. A call without a number means that no potency is given here. The source made the active and inactive calls. The call rests on the fitted dose curve; in most records, active means well fitted inhibition curve with a large enough effect; inconclusive means small, poorly fitted or top-dose-only effect; inactive means flat fitted curve, though single readings scatter.
# Experiments:
# Test in all cases: qHTS profiling for inhibitors of Plasmodium falciparum proliferation (AID 504749); further: nearly all actives have a fitted effect of over 60% in size
# Settings in all cases: P. falciparum in erythrocytes, SYBR Green DNA, 72 h; series mostly up to 28.7 µM
# DFO2036 = test system: DFO2036
# In short: (§1)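 Fluorescence of SYBR Green-bound parasite DNA, read at 485/535 nm, served as the growth measure. Infected erythrocytes were cultured with compound 72 h; artemisinin (0.29 uM) and DMSO wells defined the normalization range.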
# DIV14 = test system: DIV14
# In short: as §1
# DIV17 = test system: DIV17
# In short: as §1
# DIV30 = test system: DIV30
# In short: as §1
# Dd2 = test system: Dd2
# In short: as §1
# ECU = test system: ECU
# In short: as §1
# FAB9 = test system: FAB9
# In short: as §1
# GB4 = test system: GB4
# In short: as §1
# HB3 = test system: HB3
# In short: as §1
# ICS = test system: ICS
# In short: as §1
# N140 = test system: N140
# In short: as §1
# P93_24 = test system: P93_24
# In short: as §1
# P94_40 = test system: P94_40
# In short: as §1
# PAD = test system: PAD
# In short: as §1
# PC15 = test system: PC15
# In short: as §1
# PC26 = test system: PC26
# In short: as §1
# PC49 = test system: PC49
# In short: as §1
# SC27B = test system: SC27B
# In short: as §1
# TAB109 = test system: TAB109
# In short: as §1
# JCK = test system: JCK
# In short: as §1
# Potency means the concentration at half of the fitted maximal effect.
Compound,Potency (DFO2036),Potency (DIV14),Potency (DIV17),Potency (DIV30),Potency (Dd2),Potency (ECU),Potency (FAB9),Potency (GB4),Potency (HB3),Potency (ICS),Potency (N140),Potency (P93_24),Potency (P94_40),Potency (PAD),Potency (PC15),Potency (PC26),Potency (PC49),Potency (SC27B),Potency (TAB109),Potency (JCK)
Nc1c(N=Nc2ccc(-c3ccc(N=Nc4cc(S(=O)(=O)O)c5ccccc5c4N)cc3)cc2)cc(S(=O)(=O)O)c2ccccc12,inactive,inactive,inactive,inactive,inactive,inactive,inactive,inactive,inactive,inactive,inactive,inactive,inactive,inactive,inactive,inactive,inactive,inactive,inactive,–
O=C(Nc1cccc(C(F)(F)F)c1)c1cc(Br)cc(Br)c1O,10 µM (active),13.5 µM (active),13.5 µM (active),13.5 µM (active),–,10 µM (active),–,–,–,8.91 µM (active),11.2 µM (active),–,–,–,–,–,–,8.91 µM (active),–,10 µM (active)
C=CCSSSCC=C,inactive,inactive,inactive,inactive,inactive,inactive,inactive,inactive,inactive,inactive,inactive,–,inactive,inactive,inactive,inactive,inactive,inactive,inactive,inactive
CCCCC(C)(O)C/C=C/[C@H]1[C@H](O)CC(=O)[C@@H]1CCCCCCC(=O)OC (stereo not given in full),inactive,inactive,inactive,inactive,inactive,inactive,inactive,inactive,inactive,inactive,inactive,inactive,inactive,inactive,inactive,inactive,inactive,inactive,inactive,inactive
CC1(C)C(C=C(Cl)Cl)C1C(=O)OCc1cccc(Oc2ccccc2)c1 (stereo not given),inactive,inactive,inactive,inactive,–,inactive,inactive,inactive,inactive,–,inactive,inactive,inactive,inactive,inactive,inactive,inactive,inactive,inactive,inactive
C[C@]12CCC(=O)C=C1CC[C@@H]1[C@@H]2[C@@H](O)C[C@@]2(C)[C@H]1CC[C@]2(O)C(=O)COP(=O)(O)O,inactive,inactive,inactive,inactive,inactive,inactive,inactive,inactive,inactive,inactive,inactive,–,inactive,inactive,inactive,inactive,inactive,inactive,inactive,inactive
CC(C)=O,inactive,inactive,inactive,inactive,inactive,inactive,inactive,inactive,inactive,inactive,inactive,inactive,–,inactive,inactive,inactive,inactive,inactive,inactive,inactive
CCOC(=O)C1=C(C)NC(C)=C(C(=O)OCC)C1c1ccccc1C=CC(=O)OC(C)(C)C,11.2 µM (active),12 µM (active),15.1 µM (active),13.5 µM (active),–,–,11.2 µM (active),10.7 µM (active),12.6 µM (active),4.47 µM (active),10 µM (active),7.08 µM (active),–,–,10 µM (active),10.7 µM (active),–,11.2 µM (active),–,inactive
CC(=O)Oc1c(C)cc(OCC(O)CNC(C)C)c(C)c1C (stereo not given),inactive,inactive,inactive,inactive,inactive,inactive,inactive,–,inactive,inactive,inactive,inactive,inactive,inactive,inactive,inactive,inactive,inactive,inactive,inactive
Oc1cc(O)c2c(c1)OC(c1ccc(O)c(O)c1)C(O)C2 (stereo not given),inactive,inactive,inactive,inactive,inactive,–,inactive,–,inactive,inactive,inactive,inactive,inactive,inactive,inactive,inactive,inactive,inactive,inactive,inactive
O=C(COc1ccc(Cl)cc1)OCCNC12CC3CC(CC(C3)C1)C2,inactive,inactive,inactive,–,inactive,inactive,inactive,–,inactive,inactive,inactive,inactive,inactive,inactive,inactive,inactive,inactive,inactive,inactive,inactive
CCCCCCCCCCCC[n+]1ccc2ccccc2c1,0.562 µM (active),0.757 µM (active),0.953 µM (active),1.35 µM (active),0.562 µM (active),1.26 µM (active),1.58 µM (active),0.338 µM (active),2.51 µM (active),0.447 µM (active),0.708 µM (active),0.631 µM (active),0.891 µM (active),2 µM (active),2.24 µM (active),0.953 µM (active),–,1.41 µM (active),0.631 µM (active),12.6 µM (active)
O=S(=O)(O)c1ccc2c(N=Nc3ccc(S(=O)(=O)O)c4ccccc34)c(O)c(S(=O)(=O)O)cc2c1,inactive,inactive,inactive,inactive,inactive,inactive,inactive,inactive,inactive,inactive,inactive,inactive,inactive,inactive,inactive,inactive,inactive,inactive,inactive,inactive
NC(=O)c1ncn(C2OC(CO)C(O)C2O)n1 (stereo not given),inactive,inactive,inactive,inactive,inactive,inactive,inactive,–,inactive,inactive,inactive,inactive,inactive,inactive,inactive,inactive,inactive,inactive,inactive,inactive
CCCCCCCC/C=C\CCCCCCCC(=O)O,inactive,inactive,inactive,inactive,inactive,–,inactive,inactive,inactive,inactive,inactive,inactive,inactive,inactive,–,inactive,inactive,inactive,–,inactive
O=C1CSC2(CCN(CCCN3c4ccccc4Sc4ccc(Cl)cc43)CC2)N1,–,15.1 µM (active),15.1 µM (active),15.1 µM (active),–,–,inactive,16.9 µM (active),–,12.6 µM (active),–,8.91 µM (active),–,–,–,–,–,–,–,inactive
CCN(CC)CCOc1ccc(-c2nc3cc(Cl)ccc3s2)cc1,–,–,15.1 µM (active),inactive,–,–,inactive,16.9 µM (active),inactive,–,inactive,–,–,–,–,inactive,inactive,inactive,–,inactive
CC(Cc1ccc(O)c(O)c1)C(C)Cc1ccc(O)c(O)c1 (stereo not given),inactive,–,–,inactive,–,inactive,inactive,–,inactive,10 µM (active),inactive,–,–,–,–,–,inactive,inactive,–,inactive
